# Data from PubChem BioAssay AID1159580 (chemical genetic matrix, 2015).
# Hit rate of the full screen: of about 5,500 compounds, about 2,000 (36%) were called active. Inconclusive results (about 18%) are left out. Some of the results follow. Unmarked numbers belong to inactive results. Cut-off read from the data, not from the text of the source: active = normalized growth mostly below about 0.91 (no sharp cut-off); inconclusive = no clear call, values can overlap the other calls; inactive = mostly above about 0.92.
# Assay: chemical genetic growth profiling, strain panel (AID 1159580);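 note: tested at 20 µM; growth read once vehicle control cultures reached saturation at 30 °C; 1 = growth at the plate median or of vehicle wells; lower values mean less growth of the strain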
# Settings: growth OD
smiles,measurement,setting,value
CCOP(=S)(OCC)Oc1nc(Cl)c(Cl)cc1Cl,normalized growth,"S. cerevisiae deletion strains, locus YJR075W, strain HOC1, hits give low values",0.999
same,normalized growth,"S. cerevisiae deletion strains, locus YKL009W, strain mrt4, hits give low values",1
same,normalized growth,"S. cerevisiae deletion strains, locus YKL068W, hits give low values",0.99
same,normalized growth,"S. cerevisiae deletion strains, locus YKL085W, strain MDH1 (second series), hits give low values",0.996
same,normalized growth,"S. cerevisiae deletion strains, locus YKL085W, strain MDH1, hits give low values",0.996
same,normalized growth,"S. cerevisiae deletion strains, locus YKL160W, strain elf1, hits give low values",0.974
same,normalized growth,"S. cerevisiae deletion strains, locus YKL190W, strain CNB1, hits give low values",0.996
same,normalized growth,"S. cerevisiae deletion strains, locus YKR001C, strain vps1, hits give low values",0.937
same,normalized growth,"S. cerevisiae deletion strains, locus YKR026C, strain gcn3, hits give low values",0.957
same,normalized growth,"S. cerevisiae deletion strains, locus YKR091W, strain srl3, hits give low values",0.948
same,normalized growth,"S. cerevisiae deletion strains, locus YLL001W, strain dnm1, hits give low values",0.927
same,normalized growth,"S. cerevisiae deletion strains, locus YLL026W, hits give low values",0.982
same,normalized growth,"S. cerevisiae deletion strains, locus YLL041C, strain sdh2, hits give low values",0.954
same,normalized growth,"S. cerevisiae deletion strains, locus YLR027C, strain aat2, hits give low values",0.967
same,normalized growth,"S. cerevisiae deletion strains, locus YLR039C, strain RIC1, hits give low values",0.898
same,normalized growth,"S. cerevisiae deletion strains, locus YLR058C, strain SHM2, hits give low values",0.998
same,normalized growth,"S. cerevisiae deletion strains, locus YLR102C, strain apc9, hits give low values",0.986
same,normalized growth,"S. cerevisiae deletion strains, locus YLR221C, strain rsa3, hits give low values",0.852 (active)
same,normalized growth,"S. cerevisiae deletion strains, locus YLR258W, strain gsy2, hits give low values",0.965
same,normalized growth,"S. cerevisiae deletion strains, locus YLR262C, strain YPT6 (second series), hits give low values",0.724 (active)
same,normalized growth,"S. cerevisiae deletion strains, locus YLR262C, strain YPT6, hits give low values",0.945
same,normalized growth,"S. cerevisiae deletion strains, locus YLR268W, strain sec22, hits give low values",0.986
same,normalized growth,"S. cerevisiae deletion strains, locus YLR320W, strain mms22, hits give low values",0.828 (active)
same,normalized growth,"S. cerevisiae deletion strains, locus YLR330W, strain CHS5, hits give low values",1
same,normalized growth,"S. cerevisiae deletion strains, locus YLR342W, strain FKS1 (second series), hits give low values",1.05
same,normalized growth,"S. cerevisiae deletion strains, locus YLR342W, strain FKS1, hits give low values",0.945
same,normalized growth,"S. cerevisiae deletion strains, locus YLR357W, strain rsc2, hits give low values",0.932
same,normalized growth,"S. cerevisiae deletion strains, locus YLR370C, strain arc18, hits give low values",0.981
same,normalized growth,"S. cerevisiae deletion strains, locus YLR371W, strain rom2, hits give low values",0.999
same,normalized growth,"S. cerevisiae deletion strains, locus YLR384C, strain iki3, hits give low values",0.989
same,normalized growth,"S. cerevisiae deletion strains, locus YLR418C, strain cdc73, hits give low values",0.938
same,normalized growth,"S. cerevisiae deletion strains, locus YML016C, strain PPZ1, hits give low values",1
same,normalized growth,"S. cerevisiae deletion strains, locus YML032C, strain rad52, hits give low values",0.979
same,normalized growth,"S. cerevisiae deletion strains, locus YML120C, strain ndi1, hits give low values",0.946
same,normalized growth,"S. cerevisiae deletion strains, locus YML124C, strain tub3, hits give low values",0.99
same,normalized growth,"S. cerevisiae deletion strains, locus YMR058W, strain fet3, hits give low values",0.921
same,normalized growth,"S. cerevisiae deletion strains, locus YMR078C, strain ctf18, hits give low values",0.984
same,normalized growth,"S. cerevisiae deletion strains, locus YMR125W, strain sto1, hits give low values",0.97
same,normalized growth,"S. cerevisiae deletion strains, locus YMR129W, hits give low values",0.953
same,normalized growth,"S. cerevisiae deletion strains, locus YMR205C, strain PFK2, hits give low values",0.842 (active)
same,normalized growth,"S. cerevisiae deletion strains, locus YMR223W, strain ubp8, hits give low values",0.988
same,normalized growth,"S. cerevisiae deletion strains, locus YMR231W, strain pep5, hits give low values",0.968
same,normalized growth,"S. cerevisiae deletion strains, locus YMR263W, strain SAP30, hits give low values",1.04
same,normalized growth,"S. cerevisiae deletion strains, locus YMR307W, strain GAS1, hits give low values",0.873
same,normalized growth,"S. cerevisiae deletion strains, locus YNL067W, strain RPL9B, hits give low values",1
same,normalized growth,"S. cerevisiae deletion strains, locus YNL071W, strain lat1, hits give low values",0.526 (active)
same,normalized growth,"S. cerevisiae deletion strains, locus YNL128W, strain TEP1, hits give low values",1.01
same,normalized growth,"S. cerevisiae deletion strains, locus YNL153C, strain GIM3, hits give low values",1.01
same,normalized growth,"S. cerevisiae deletion strains, locus YNL209W, strain ssb2, hits give low values",0.995
same,normalized growth,"S. cerevisiae deletion strains, locus YNL233W, strain BNI4, hits give low values",0.993
same,normalized growth,"S. cerevisiae deletion strains, locus YNL248C, strain rpa49, hits give low values",0.93
same,normalized growth,"S. cerevisiae deletion strains, locus YNL250W, strain rad50, hits give low values",0.974
same,normalized growth,"S. cerevisiae deletion strains, locus YNL271C, strain bni1, hits give low values",0.996
same,normalized growth,"S. cerevisiae deletion strains, locus YNL298W, strain CLA4, hits give low values",0.983
same,normalized growth,"S. cerevisiae deletion strains, locus YNL307C, strain MCK1, hits give low values",0.932
same,normalized growth,"S. cerevisiae deletion strains, locus YNL322C, strain KRE1 (second series), hits give low values",0.943
same,normalized growth,"S. cerevisiae deletion strains, locus YNL322C, strain KRE1, hits give low values",0.998
same,normalized growth,"S. cerevisiae deletion strains, locus YNR049C, strain mso1, hits give low values",0.959
same,normalized growth,"S. cerevisiae deletion strains, locus YNR052C, strain pop2, hits give low values",0.994
same,normalized growth,"S. cerevisiae deletion strains, locus YOL006C, strain TOP1, hits give low values",0.861
same,normalized growth,"S. cerevisiae deletion strains, locus YOL012C, strain htz1",0.789
same,normalized growth,"S. cerevisiae deletion strains, locus YOL147C, strain pex11, hits give low values",0.977
same,normalized growth,"S. cerevisiae deletion strains, locus YOR001W, strain rrp6, hits give low values",0.986
same,normalized growth,"S. cerevisiae deletion strains, locus YOR061W, strain CKA2, hits give low values",0.998
same,normalized growth,"S. cerevisiae deletion strains, locus YOR069W, strain VPS5, hits give low values",0.997
same,normalized growth,"S. cerevisiae deletion strains, locus YOR070C, strain gyp1, hits give low values",0.982
same,normalized growth,"S. cerevisiae deletion strains, locus YOR080W, strain dia2, hits give low values",1
same,normalized growth,"S. cerevisiae deletion strains, locus YOR083W, strain WHI5, hits give low values",0.923
same,normalized growth,"S. cerevisiae deletion strains, locus YOR106W, strain vam3, hits give low values",0.844 (active)
same,normalized growth,"S. cerevisiae deletion strains, locus YOR136W, strain idh2, hits give low values",0.992
same,normalized growth,"S. cerevisiae deletion strains, locus YOR144C, strain elg1, hits give low values",0.987
same,normalized growth,"S. cerevisiae deletion strains, locus YOR184W, strain ser1, hits give low values",0.99
same,normalized growth,"S. cerevisiae deletion strains, locus YOR265W, strain rbl2, hits give low values",0.976
same,normalized growth,"S. cerevisiae deletion strains, locus YOR270C, strain vph1, hits give low values",0.441 (active)
same,normalized growth,"S. cerevisiae deletion strains, locus YOR290C, strain snf2, hits give low values",0.941
same,normalized growth,"S. cerevisiae deletion strains, locus YOR316C, strain cot1, hits give low values",0.991
same,normalized growth,"S. cerevisiae deletion strains, locus YPL051W, strain arl3, hits give low values",0.974
same,normalized growth,"S. cerevisiae deletion strains, locus YPL055C, strain LGE1, hits give low values",1.04
same,normalized growth,"S. cerevisiae deletion strains, locus YPL078C, strain atp4, hits give low values",0.97
same,normalized growth,"S. cerevisiae deletion strains, locus YPL106C, strain sse1, hits give low values",0.933
same,normalized growth,"S. cerevisiae deletion strains, locus YPL240C, strain hsp82, hits give low values",0.979
same,normalized growth,"S. cerevisiae deletion strains, locus YPL241C, strain CIN2, hits give low values",1
same,normalized growth,"S. cerevisiae deletion strains, locus YPR119W, strain clb2, hits give low values",0.974
same,normalized growth,"S. cerevisiae deletion strains, locus YPR141C, strain kar3, hits give low values",0.986
same,normalized growth,"S. cerevisiae deletion strains, locus YPR163C, strain tif3, hits give low values",1.02
same,normalized growth,"S. cerevisiae deletion strains, locus YPR167C, strain met16, hits give low values",0.99
same,normalized growth,"S. cerevisiae deletion strains, strain wtn01, hits give low values",0.991
same,normalized growth,"S. cerevisiae strains, strain wild type, hits give low values",0.995
